Measured values taken from PubChem BioAssay AID540333 (Southern Research Specialized Biocontainment Screening …, 2011).
Out of some 10,000 compounds screened, about 320 (3.2%) were called active. What follows is part of a selection rich in actives, with near analogues and random picks from the rest. Unmarked numbers belong to inactive results. No stated cut-off is given here; in the data, active means CPE inhibition mostly above about 9.1% (no sharp cut-off); inactive means mostly below about 7.2%.

assay: Dengue virus cytopathic effect inhibitors, cell-based, CPE readout, HTS (AID 540333); details: Dengue virus CPE inhibition in host cells, at 20 µM; stronger effect = higher value

Structure (SMILES)	CPE inhibition
Cc1c(C#N)c(N)nc2c3c(sc12)NC(=O)CC3c1ccc(Cl)cc1 (stereo not given)	0.18%
CC(C)CCNC(=O)c1onc(CSc2ccccn2)c1C(=O)NCCC(C)C	25.9% (active)
COC(=O)c1ccc2nc(Nc3nc4ccc(F)cc4s3)sc2c1	1.64%
CCOc1cc(/C=C/c2cc(C(=O)O)c3ccccc3n2)ccc1O	0.055%
COC(=O)C(Oc1ccc2c(-c3ccc(OC)cc3)cc(=O)oc2c1)c1ccccc1 (stereo not given)	0.765%
C[C@@H](NC(=O)c1nc[nH]c1C(=O)OCc1ccccc1)c1ccccc1	0.97%
Cc1ccc(NC(=O)CSc2ccccc2NC(=O)c2ccccc2)cc1Cl	2.96%
O=C1C2C(c3ccccc3)(C(=O)N1c1ccc(Cl)cc1)C2(c1ccccc1)c1ccccc1 (stereo not given)	1.7%
CC(C)CN(CC(C)C)C(=O)CCCC(=O)N(CC(C)C)CC(C)C	inactive
CCC(C)Sc1nnc(CNC(=O)C23CC4CC(CC(C4)C2)C3)n1C1CCCCC1 (stereo not given)	12.2% (active)
Cc1ccc(OCC(=O)Nc2ccccc2Sc2ccc(Cl)cc2)c([N+](=O)[O-])n1	13.9% (active)
Cc1cccc(Oc2nc3ccccn3c(=O)c2/C=C(\C#N)C(=O)NC2CCS(=O)(=O)C2)c1 (stereo not given)	1.43%
CC(C)CNC(=S)N1CCN(C(c2ccccc2)c2ccccc2)CC1	27.6% (active)
Cc1ccc(Nc2nnc(SC(C)C(=O)Nc3c(C)n(C)n(-c4ccccc4)c3=O)s2)cc1 (stereo not given)	inactive
O=C(N/N=C/c1ccccn1)C12CC3CC(CC(C3)C1)C2	inactive
Cc1ccc(S(=O)(=O)Nc2ccc(NC(=O)Nc3ccc(F)cc3F)cc2)cc1	10.3%
COc1ccccc1NCc1ccc([N+](=O)[O-])s1	inactive
CCN1C(=O)[C@@H]2[C@@H](c3ccc(-c4ccc(Cl)c(Cl)c4)cc3)N3CCC[C@@]3(C(=O)OC)[C@@H]2C1=O	3.61%
CC(=O)O[C@H]1CC[C@@]2(C)[C@@H](CC[C@H]3[C@@H]4CC[C@H](C(C)O)[C@@]4(C)CC(=O)[C@@H]32)C1 (stereo not given in full)	inactive
Cc1ccc(OCC(=O)NCC(=O)Nc2ccc(F)c(F)c2F)c([N+](=O)[O-])n1	0.32%

Structure (SMILES)	CPE inhibition
Cc1nn(CCC(N)=O)c2nc(-c3cccs3)cc(C(F)(F)F)c12	inactive
O=c1[nH]cnc2c1c(-c1ccccc1)cn2-c1ccc(Br)cc1	11.8% (active)
CCCCNc1c(-c2cccc(SC(C)CC)c2)nc2ccc(Cl)cn12 (stereo not given)	1.45%
COc1ccc(NS(=O)(=O)c2ccc(N3CCOCC3)c(NC(=O)c3ccc(OC)cc3)c2)cc1	inactive
O=C1NC(c2ccc(-c3ccccc3[N+](=O)[O-])o2)C(C(=O)c2ccc(Cl)cc2)C(O)(C(F)(F)F)N1 (stereo not given)	30.5% (active)
Cc1ccc(C)c(NC(=S)N(C)CCc2ccccn2)c1	inactive
CC12CCC(C/C1=N\N=C1\NC(=O)/C(=C\c3ccc(Cl)cc3)S1)C2(C)C (stereo not given)	12.2% (active)
CCN1C(=O)S/C(=C/c2ccc(Sc3nc4ccccc4[nH]3)o2)C1=O	7.23%
CCCNC(=O)Cn1nc([N+](=O)[O-])c([N+](=O)[O-])c1C	inactive
COc1cc(CNn2cn[nH]c2=S)cc(Cl)c1OCc1ccc(F)cc1	inactive
O=C(/C=C/c1cccc(Cl)c1)NCc1ccncc1	0.12%
Cc1ccc(NC(=O)COC(=O)c2ccccc2Nc2ccccc2)cc1	1.36%
CCOc1ccc2c(c1)c(N=NC(=N)N)c(O)n2C	0.04%
O=C(OCC(=O)N1CCCCC1)c1cc(NS(=O)(=O)c2ccc(Cl)c([N+](=O)[O-])c2)ccc1O	0.48%
CCCCCC(=O)Nc1nc(C)c(-c2csc(Nc3cc(Cl)ccc3C)n2)s1	inactive
Cc1ccc(NC(=O)CC(C(=O)O)c2ccccc2)cc1 (stereo not given)	inactive
Cc1ccc(N=Cc2cc3c(cc2O)OC(N)=C(C#N)C3c2ccccc2)cc1 (stereo not given)	23.4% (active)
CCOP(=O)(OCC)C(NC(=O)Nc1ccccc1)C(N)=O (stereo not given)	1.93%
Cc1ccc(NC(=O)OCCN2CCN(S(=O)(=O)c3ccc(C)cc3)CCC2=O)cc1	0.55%
CCCCC1=CC2=CC(=O)C(C)(OC(=O)CC)C(=O)C2=CN1C1CCCC1 (stereo not given)	20.9% (active)

Structure (SMILES)	CPE inhibition
CSc1nc(N2CCOCC2)nc2ccc(C)cc12	11.8% (active)
Cn1c(C=O)c(C#Cc2ccccc2)c2ccccc21	inactive
Cc1[nH][nH]c(=O)c1C	0.36%
Cc1ccc(C(=O)NN2C(=O)C3C4c5ccccc5C(c5ccccc54)C3C2=O)cc1 (stereo not given)	1.93%
COc1cc(OC)cc(-c2c(-c3cccs3)c3cc(-c4ccc5[nH]ccc5c4)ccc3n2C)c1	4.79%
CC(=O)Nc1ccc(S(=O)(=O)NCC(=O)OCC(=O)NC(=O)C2CCCCC2)cc1	0.165%
COc1ccc(N=C2SC(CC(=O)Nc3ccccc3OC)C(=O)N2Cc2ccco2)cc1 (stereo not given)	1.94%
O=C1COc2cc(ccc2[N+](=O)[O-])Oc2ccc(cc2Cl)C(=O)CCCCO1	inactive
COc1cc2cc(CCOC(=O)c3ccco3)oc(=O)c2cc1OC	0.275%
NC(=O)CC[C@H](NC(=O)OCc1ccccc1)C(=O)OCc1ccc(Cl)cc1	0.15%
CCOC(=O)[C@@H]1[C@H]2COc3cc(OC)ccc3[C@H]2N2C(=O)N(c3ccc(F)cc3)C(=O)[C@@]12C	2.49%
O=C(Nc1cc(S(=O)(=O)N2CCCC2)ccc1OCC(F)(F)F)c1ccc(F)cc1	inactive
CSCCC(NS(=O)(=O)c1ccc(Cl)cc1)C(=O)OCc1cccc(Cl)c1 (stereo not given)	12% (active)
COc1ccc2c(c1)C(=O)N1[C@H]3c4cc(OC)ccc4OC[C@@H]3[C@H](c3ccccc3)[C@]1(C)C(=O)N2	7.37%
Cc1nn(C)c(C(=O)NCc2ccc(Cl)cc2)c1Cl	0.24%
C/C(=N\NC(=O)CSc1nnc(C)s1)c1ccc(Cl)cc1	inactive
Cc1ccccc1NC(=O)C(=O)NC(C)CCc1ccccc1 (stereo not given)	inactive
CC(C)C[C@@]12C(=O)N(c3cccc(F)c3)C(=O)N1[C@H](c1ccc(Br)cc1)[C@@H]1C(=O)N(C(C)(C)C)C(=O)[C@@H]12	52.3% (active)
O=C(NCCCN1CCOCC1)c1onc(CSc2ccccn2)c1C(=O)NCCCN1CCOCC1	inactive
CN(C)c1ccc(/C=N/NC(=S)NCc2ccco2)cc1	0.335%
